Rows were chosen to be rich in hits. Some 2.9% of all compounds tested hit in one or more screens of this group.
ABCB6 inh 2: human ABCB6 transporter inhibition. K562-ABCB6 porphyrin accumulation, flow cytometry, 1 h; hits give low values. fluorescence ratio to DMSO, % at 10 µM. actives 0.19% (n = 360,000). AID 602162;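 active = fluorescence ratio to DMSO below 75%, the collection mean minus 3 SD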;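 note: signal is porphyrin accumulated inside mitochondria; 100% equals median channel fluorescence of DMSO control wells; lower ratio means ABCB6 inhibition with less porphyrin fluorescence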
Target sequence (Q9NP58 whole entry, looked up): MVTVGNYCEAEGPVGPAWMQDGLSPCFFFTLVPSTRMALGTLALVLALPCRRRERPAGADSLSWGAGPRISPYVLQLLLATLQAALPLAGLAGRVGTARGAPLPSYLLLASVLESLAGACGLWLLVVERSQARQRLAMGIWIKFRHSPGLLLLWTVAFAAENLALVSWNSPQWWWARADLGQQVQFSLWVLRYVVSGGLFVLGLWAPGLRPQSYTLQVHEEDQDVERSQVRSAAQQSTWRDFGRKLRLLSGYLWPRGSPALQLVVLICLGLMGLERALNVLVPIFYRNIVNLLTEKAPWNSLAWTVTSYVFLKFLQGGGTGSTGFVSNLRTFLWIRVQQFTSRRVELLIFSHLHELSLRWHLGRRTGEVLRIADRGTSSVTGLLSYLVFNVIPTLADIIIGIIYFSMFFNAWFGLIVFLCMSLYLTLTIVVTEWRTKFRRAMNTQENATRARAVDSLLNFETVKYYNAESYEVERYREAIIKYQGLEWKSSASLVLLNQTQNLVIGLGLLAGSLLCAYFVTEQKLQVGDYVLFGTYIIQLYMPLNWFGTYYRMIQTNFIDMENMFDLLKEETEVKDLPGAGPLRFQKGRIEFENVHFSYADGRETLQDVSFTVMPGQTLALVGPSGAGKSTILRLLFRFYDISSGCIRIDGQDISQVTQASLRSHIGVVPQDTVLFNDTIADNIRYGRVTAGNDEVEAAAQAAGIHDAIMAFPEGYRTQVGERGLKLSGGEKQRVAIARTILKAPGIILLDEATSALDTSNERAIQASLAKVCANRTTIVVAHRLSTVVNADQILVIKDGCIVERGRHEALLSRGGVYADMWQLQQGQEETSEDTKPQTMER
MEKK2wt PB1 HTS: raises or lowers MEK5 binding to wildtype human MEKK2 PB1 domain. bead flow cytometry, Alexa488-MEK5 binding to MEKK2 WT; actives lie on both sides. actives 1.1% (n = 290,000). binding response (% of control), % at 10 µM; in the data active = binding response below about 67% or above about 130%
CRFR2-BP ag: CRF-BP/CRF-R2 complex agonism | actives 0.46% (n = 350,000) | activation, % at 13.2 µM | HEK293 CRF-R2/CRF-BP, calcium dye fluorescence (FLIPR); percent of saturating CRF peptide response;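 active = activation of at least 50%, plus an integration ratio under a set limit after plate pattern correction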;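 note: plate controls were neutral control wells without compound for no effect and CRF at EC100 for full effect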
CRFR2-BP antag: blocks CRF-induced signaling of the CRF-BP/CRF-R2 complex; AID 588475; HEK293 CRF-R2/CRF-BP, CRF-induced calcium fluorescence; inhibition, % at 11.8 µM; actives 0.59% (n = 350,000);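 active = inhibition of the ligand-induced calcium signal above about 50% at the single tested concentration, limit read from the data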
MEKK2 mut-MEK5: signal of MEK5 binding to mutant human MEKK2 PB1 domain; actives 0.35% (n = 290,000); AID 1530; percent response, % at 10 µM; bead flow cytometry, Alexa488-MEK5 binding to MEKK2 mutant; in the data active = percent response above about 24%, passing the limit was not always enough
MEKK3 PB1 HTS: modulators (inhibitors or enhancers) of MEK5 binding to human MEKK3 PB1 domain. Q99759. bead-based flow cytometry, Alexa488-MEK5 binding to MEKK3; actives lie on both sides; 0 = blocked by unlabeled MEK5, 100 = vehicle. binding response (% of control), % at 10 µM. actives 1.4% (n = 290,000). AID 1529;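 active = binding response more than 3 SD above or below the average of its plate-row segment, actives on both sides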;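 note: Alexa488 bead fluorescence after subtracting the streptavidin-only scavenger bead signal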
MEKK2wt confirm: raises or lowers MEK5 binding to wildtype human MEKK2, retest; shares compounds with MEKK3 PB1 HTS; binding response (% of control), % at 10 µM; actives 2.4% (n = 5,900); bead flow cytometry, Alexa488-MEK5 binding to MEKK2 WT; actives lie on both sides; in the data active = binding response below about 16% or above about 210%; inactive = in between
MEKK2mut confirm: signal of MEK5 binding to mutant human MEKK2, retest; shares compounds with MEKK3 PB1 HTS; bead flow cytometry, Alexa488-MEK5 binding to MEKK2 mutant; percent response, % at 10 µM; actives 2% (n = 5,900); in the data active = percent response mostly above about 71%, no sharp cut-off; inactive = mostly below about 38%;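 note: higher means compound restores mutant binding toward wildtype level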
MEKK3-MEK5 inh: confirmation of inhibitors of MEK5 binding to human MEKK3 | shares compounds with MEKK3 PB1 HTS | bead flow cytometry, Alexa488-MEK5 binding to MEKK3; hits give low values | binding response (% of control), % at 10 µM | actives 1.8% (n = 5,900) | AID 1894;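 active = binding response below 72% of control, or above a set upper limit, though filed actives all read lower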;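 note: 100% = DMSO only wells and 0% = binding blocked by excess unlabeled MEK5; lower values mean stronger disruption of MEK5 binding to MEKK3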
An asterisk follows results filed as active; i = inactive; / = no result shown; [ ] = dose if it differs, or a comment.

SMILES	ABCB6 inh 2	MEKK2wt PB1 HTS	CRFR2-BP ag	CRFR2-BP antag	MEKK2 mut-MEK5	MEKK3 PB1 HTS	MEKK2wt confirm	MEKK2mut confirm	MEKK3-MEK5 inh
NC(=O)CSc1nc2cc([N+](=O)[O-])ccc2n1-c1cccc(C(F)(F)F)c1	97	109	0	29	1	133*	106	4	106
CC(C)C(NC(=O)c1c(F)cccc1F)C(=O)N1CCN(S(=O)(=O)/C=C/c2ccccc2)CC1 (stereo not given)	94	/	1	-4	/	/	/	/	/
O=C1c2ccccc2-c2onc3ccc(NCc4ccco4)c1c23	336	53*[inhibitor]	148*	-116	-18	52*[inhibitor]	63	-22	59*
COc1ccc(-c2csc3nc(-c4cccnc4)nc(Cl)c23)cc1OC	96	105	1	8	1	145*	105	10	109
CCOC(=O)c1sc(NC(=O)c2ccc(S(=O)(=O)N3CCCCC3)cc2)nc1-c1ccccc1	97	105	2	-12	1	135*	99	-5	99
CC[n+]1c(/C=C/c2c[nH]c3ccccc23)ccc2cc(C)ccc21	/	/	271*	-303	119*	87	163	30	104
Nc1ccc(C(=O)O)c(O)c1	98	81	0	17	-14	95	/	/	/
CCOc1ccccc1NC(=O)CN1CCCCCC1	101	93	-1	3	-2	91	/	/	/
O=C(Nc1ccc(S(=O)(=O)NCc2ccccc2)cc1)c1ccccc1[N+](=O)[O-]	99	106	-2	-7	0	158*	99	0	101
COc1ccc(C(=O)NCC(=O)OCC(=O)NCCC2=CCCCC2)cc1	98	96	1	2	-3	100	/	/	/
CCOC(=O)c1cnc2cc(Cl)c(OC)cc2c1NCC1CCCO1 (stereo not given)	94	136*	1	-7	13	115	104	-1	106
CN(C)CCOC(=O)c1ccc2[nH]c3c(c2c1)CSCC3	99	194*	0	20	39	108	102	-4	104
C=CCSc1nnc(CNC(=O)c2ccccc2C)n1C(C)C	100	121	3	18	4	140*	101	-3	96
CCOc1cc(CNCc2ccccc2)ccc1OCc1ccc(Cl)cc1	93	160*	0	-19	22	99	170	36	105
CC1=C(C)C(O)N(Cc2ccccc2)C1=O (stereo not given)	109	100	0	0	4	105	/	/	/
O=C(COC(=O)CC1CCS(=O)(=O)C1)Nc1ccc(F)cc1 (stereo not given)	95	/	-1	3	/	/	/	/	/
CSc1ccc(C2=CC(=O)C[C@H](c3ccc(Cl)cc3)C2)cc1	96	/	1	20	/	/	/	/	/
CCOC(=O)C1=C(CC)Nc2ccccc2N=C1NC(=O)Nc1ccc(Cl)c(Cl)c1	98	145*	1	-3	20	97	148	-7	98
Cc1cc(C)c2nc(C)cc(N/N=C/c3ccc(O)cc3)c2c1	99	237*	5	-23	119*	115	244*	102*	111
COc1cc(C(=O)N/N=C(\C)c2ccccn2)cc(OC)c1OC	106	95	2	8	-3	96	/	/	/
Cc1cc(C(=O)COC(=O)c2ccc(O)cc2O)c(C)n1C(C)C	99	/	1	2	/	/	/	/	/
Cc1ccc(N/C=C2\C(=O)N(c3ccc(F)cc3F)C(c3cccnc3)S2(=O)=O)cc1 (stereo not given)	109	113	-1	-3	27	131*	104	0	101
Fc1ccc(C(c2nnnn2Cc2cccs2)N2CCN(C3CCCC3)CC2)cc1 (stereo not given)	110	103	-1	4	3	100	/	/	/
COc1ccc(C)cc1NC(=O)CNc1ccccc1CN(C)C1CCCCC1	99	98	-1	12	-2	98	/	/	/
COc1ccc(/C=N/N=C2/CC(C)(C)Cc3n[nH]c(=O)cc32)cc1	98	/	19	12	/	/	/	/	/
SMILES	ABCB6 inh 2	MEKK2wt PB1 HTS	CRFR2-BP ag	CRFR2-BP antag	MEKK2 mut-MEK5	MEKK3 PB1 HTS	MEKK2wt confirm	MEKK2mut confirm	MEKK3-MEK5 inh
COc1ccc(CCN(Cc2cc3ccc(C)cc3[nH]c2=O)C(C)=O)cc1OC	102	120	-2	17	30	135*	101	-4	101
Cc1cc2ccccc2n1CCNC(=O)c1ccc(Br)o1	99	99	1	6	8	47*[inhibitor]	21	-30	53*
Cc1cc(C(=O)COC(=O)c2cccnc2Cl)c(C)n1C	98	/	0	-3	/	/	/	/	/
O=c1c2ccccc2oc2cc(OCc3cccc(F)c3)cc(O)c12	99	101	5	-12	-8	99	/	/	/
N#CCCn1cc(CNCc2ccccc2)c(-c2cccc([N+](=O)[O-])c2)n1	90	160*	2	-13	23	105	144	21	99
CCn1cnnc1SCC(=O)NCC1COc2ccccc2O1 (stereo not given)	95	/	0	2	/	/	/	/	/
CCc1ccc(NC(=O)NCC2CCN(Cc3cccc(Cl)c3)CC2)cc1	98	130	4	-14	20	107	/	/	/
CSc1nnc(NC(=O)c2nc(S(=O)(=O)Cc3ccccc3)ncc2Cl)s1	104	96	-1	27	0	98	/	/	/
Cc1ccc(NC(=O)C(OC(=O)c2cc(C)oc2C)c2ccccc2)cc1 (stereo not given)	102	102	-1	-11	-8	100	/	/	/
Cc1ccc(NC(=O)COC(=O)c2oc3ccccc3c2C)cc1S(=O)(=O)N1CCOCC1	94	/	2	-11	/	/	/	/	/
Cc1cc(=O)oc(C)c1C(=O)OCC(=O)c1ccc(Cl)c(Cl)c1	99	101	0	-4	0	105	/	/	/
COCCCN1C(=O)C(=O)/C(=C(/O)c2ccc(OC)cc2)C12C(=O)N(C)c1ccccc12 (stereo not given)	104	-3.0*[inhibitor]	1	3	2	1.0*[inhibitor]	104	4	101
CCOc1cc(/C=C2/SC(=S)N(Cc3ccccc3)C2=O)ccc1O	233	61*[inhibitor]	4	-16	-4	96	84	-6	101
CC1=C(C(=O)N(C)C)CC(CC(=O)NCCN2CCOCC2)C(=O)N1Cc1ccc(F)cc1 (stereo not given)	100	/	-2	-5	/	/	/	/	/

Assay outcomes: PubChem BioAssay, several laboratories
